# Article PMC7862700, “An all-to-all approach to the identification of sequence-specific readers for epigenetic DNA modifications on cytosine”
# What was measured:
# Assay in all cases: DAPPL (digital affinity profiling via proximity ligation, sequencing); 10 mM Tris-HCl pH 7.5, 50 mM NaCl, 1 mM DTT, 4% glycerol, room temperature, 30 min; GST-TFs on glutathione beads, 16-mer random dsDNA library, 0.1% formaldehyde crosslink after washing; high values mean tight binding
# FLI1 = target: T1, FLI1 (Homo sapiens, UniProt Q01543 1-452); settings: protein: recombinant; tags: N-terminal GST; dsDNA, one strand shown
# T1 sequence: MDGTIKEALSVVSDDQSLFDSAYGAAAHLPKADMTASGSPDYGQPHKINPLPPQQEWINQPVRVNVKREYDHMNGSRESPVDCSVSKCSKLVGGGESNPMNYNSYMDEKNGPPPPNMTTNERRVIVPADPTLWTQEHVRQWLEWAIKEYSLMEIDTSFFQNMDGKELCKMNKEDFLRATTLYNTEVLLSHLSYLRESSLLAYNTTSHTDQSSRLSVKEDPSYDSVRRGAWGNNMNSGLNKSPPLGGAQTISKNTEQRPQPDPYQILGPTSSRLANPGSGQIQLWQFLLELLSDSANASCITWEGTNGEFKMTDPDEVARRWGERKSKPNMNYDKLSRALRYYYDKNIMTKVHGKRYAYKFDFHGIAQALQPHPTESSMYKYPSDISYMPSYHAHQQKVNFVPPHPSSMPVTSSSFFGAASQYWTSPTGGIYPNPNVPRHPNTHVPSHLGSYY
# In short: (§1)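 The binding signal reported is, for every hexamer, its read frequency for a factor over its read frequency for the tag-only sample. Reads came from pools of yeast-expressed, GST-fused human transcription factors on glutathione beads, barcoded with DNA and mixed with that sample, which were incubated with 200 nmole of a random double-stranded 16-mer DNA library in Tris/NaCl/DTT/glycerol buffer at room temperature for 30 min. After washing, the pools were crosslinked with 0.1% formaldehyde, proximity-ligated with BsaI/T4 ligase for 1 h at 37 °C, PCR-amplified and sequenced on an Illumina NextSeq500.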
# ELK1 = target: T2, ELK1 (Homo sapiens, UniProt P19419 1-428); settings: protein: recombinant; tags: N-terminal GST; dsDNA, one strand shown
# T2 sequence: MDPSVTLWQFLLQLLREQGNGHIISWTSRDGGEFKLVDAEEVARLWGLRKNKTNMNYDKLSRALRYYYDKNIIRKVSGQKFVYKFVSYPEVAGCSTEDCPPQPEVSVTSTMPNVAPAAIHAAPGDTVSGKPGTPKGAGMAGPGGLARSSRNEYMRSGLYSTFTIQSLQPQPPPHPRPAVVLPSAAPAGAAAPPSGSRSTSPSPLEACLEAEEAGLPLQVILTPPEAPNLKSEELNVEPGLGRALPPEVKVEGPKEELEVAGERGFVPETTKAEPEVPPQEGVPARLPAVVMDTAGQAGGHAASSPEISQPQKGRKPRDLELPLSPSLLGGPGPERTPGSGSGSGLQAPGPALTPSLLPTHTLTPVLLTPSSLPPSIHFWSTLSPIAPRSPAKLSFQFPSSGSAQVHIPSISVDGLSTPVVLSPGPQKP
# In short: as §1
# GABPA = target: T3, GABPA (Homo sapiens, UniProt Q06546 1-454); settings: protein: recombinant; tags: N-terminal GST; dsDNA, one strand shown
# T3 sequence: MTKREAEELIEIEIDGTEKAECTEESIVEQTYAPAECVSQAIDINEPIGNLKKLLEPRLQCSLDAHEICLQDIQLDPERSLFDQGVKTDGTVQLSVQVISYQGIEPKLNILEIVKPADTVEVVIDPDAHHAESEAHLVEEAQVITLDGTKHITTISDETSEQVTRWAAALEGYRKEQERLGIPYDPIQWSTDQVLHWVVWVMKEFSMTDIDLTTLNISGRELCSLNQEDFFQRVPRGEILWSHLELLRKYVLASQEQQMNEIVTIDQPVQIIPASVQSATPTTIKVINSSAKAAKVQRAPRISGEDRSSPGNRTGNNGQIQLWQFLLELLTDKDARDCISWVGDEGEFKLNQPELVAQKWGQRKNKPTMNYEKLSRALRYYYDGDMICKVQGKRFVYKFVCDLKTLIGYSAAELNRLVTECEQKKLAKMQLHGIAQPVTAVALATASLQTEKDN
# In short: as §1
# ERG = target: T4, ERG (Homo sapiens, UniProt P11308 1-479); settings: protein: recombinant; tags: N-terminal GST; dsDNA, one strand shown
# T4 sequence: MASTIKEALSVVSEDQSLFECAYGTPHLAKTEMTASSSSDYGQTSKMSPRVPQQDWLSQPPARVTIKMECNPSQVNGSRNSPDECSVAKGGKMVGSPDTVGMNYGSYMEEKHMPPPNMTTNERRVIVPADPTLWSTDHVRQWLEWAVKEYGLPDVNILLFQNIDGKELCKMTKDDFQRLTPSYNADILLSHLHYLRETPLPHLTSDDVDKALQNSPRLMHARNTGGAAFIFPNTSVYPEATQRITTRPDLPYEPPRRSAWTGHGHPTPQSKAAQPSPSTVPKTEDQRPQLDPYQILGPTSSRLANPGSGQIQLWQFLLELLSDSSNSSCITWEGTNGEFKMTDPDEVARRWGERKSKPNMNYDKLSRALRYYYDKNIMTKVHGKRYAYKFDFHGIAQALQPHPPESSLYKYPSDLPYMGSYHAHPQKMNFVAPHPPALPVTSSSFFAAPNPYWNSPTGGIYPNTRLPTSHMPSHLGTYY
# In short: as §1
# ELF1 = ELF1 (Homo sapiens, UniProt P32519 1-619); settings: protein: recombinant; tags: N-terminal GST; dsDNA, one strand shown
# Chain of ELF1 (P32519 whole entry): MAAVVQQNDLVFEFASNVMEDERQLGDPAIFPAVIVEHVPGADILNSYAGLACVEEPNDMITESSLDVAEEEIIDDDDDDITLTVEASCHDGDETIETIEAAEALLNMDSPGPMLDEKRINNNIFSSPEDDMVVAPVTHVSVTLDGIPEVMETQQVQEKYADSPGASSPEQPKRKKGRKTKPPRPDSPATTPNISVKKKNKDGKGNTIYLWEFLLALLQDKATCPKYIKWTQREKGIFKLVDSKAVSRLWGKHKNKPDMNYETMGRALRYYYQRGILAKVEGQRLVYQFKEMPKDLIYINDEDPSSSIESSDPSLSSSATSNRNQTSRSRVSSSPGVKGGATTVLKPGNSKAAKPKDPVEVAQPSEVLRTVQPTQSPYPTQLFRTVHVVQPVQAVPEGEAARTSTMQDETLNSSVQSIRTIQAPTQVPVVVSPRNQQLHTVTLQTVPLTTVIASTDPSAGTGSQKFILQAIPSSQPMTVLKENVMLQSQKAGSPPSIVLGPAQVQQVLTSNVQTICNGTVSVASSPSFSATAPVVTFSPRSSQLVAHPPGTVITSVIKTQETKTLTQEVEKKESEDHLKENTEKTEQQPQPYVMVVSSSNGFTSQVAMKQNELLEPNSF
# In short: as §1
# EHF = target: T5, EHF (Homo sapiens, UniProt Q9NZC4 1-300); settings: protein: recombinant; tags: N-terminal GST; dsDNA, one strand shown
# T5 sequence: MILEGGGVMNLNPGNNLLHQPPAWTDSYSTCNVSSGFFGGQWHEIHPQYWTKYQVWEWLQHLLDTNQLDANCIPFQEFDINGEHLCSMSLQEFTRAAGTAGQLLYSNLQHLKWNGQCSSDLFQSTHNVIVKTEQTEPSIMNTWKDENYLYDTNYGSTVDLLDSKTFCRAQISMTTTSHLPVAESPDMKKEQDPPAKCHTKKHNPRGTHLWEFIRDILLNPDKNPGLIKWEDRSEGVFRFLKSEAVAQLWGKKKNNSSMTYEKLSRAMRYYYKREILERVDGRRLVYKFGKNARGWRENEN
# In short: as §1
# SPI1 = SPI1 (Homo sapiens, UniProt P17947 1-270); settings: protein: recombinant; tags: N-terminal GST; dsDNA, one strand shown
# In short: as §1
# SPIB = SPIB (Homo sapiens, UniProt Q01892 1-262); settings: protein: recombinant; tags: N-terminal GST; dsDNA, one strand shown
# Chain of SPIB (Q01892 whole entry): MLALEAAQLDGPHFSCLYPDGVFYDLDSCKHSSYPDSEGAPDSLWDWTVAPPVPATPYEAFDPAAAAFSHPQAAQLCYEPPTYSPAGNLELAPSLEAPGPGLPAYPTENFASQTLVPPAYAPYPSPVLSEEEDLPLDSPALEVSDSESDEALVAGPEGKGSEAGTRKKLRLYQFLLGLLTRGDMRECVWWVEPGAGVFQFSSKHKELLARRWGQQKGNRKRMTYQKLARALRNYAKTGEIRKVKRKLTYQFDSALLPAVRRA
# In short: as §1
# ELK3 = target: T6, ELK3 (Homo sapiens, UniProt P41970 1-407); settings: protein: recombinant; tags: N-terminal GST; dsDNA, one strand shown
# T6 sequence: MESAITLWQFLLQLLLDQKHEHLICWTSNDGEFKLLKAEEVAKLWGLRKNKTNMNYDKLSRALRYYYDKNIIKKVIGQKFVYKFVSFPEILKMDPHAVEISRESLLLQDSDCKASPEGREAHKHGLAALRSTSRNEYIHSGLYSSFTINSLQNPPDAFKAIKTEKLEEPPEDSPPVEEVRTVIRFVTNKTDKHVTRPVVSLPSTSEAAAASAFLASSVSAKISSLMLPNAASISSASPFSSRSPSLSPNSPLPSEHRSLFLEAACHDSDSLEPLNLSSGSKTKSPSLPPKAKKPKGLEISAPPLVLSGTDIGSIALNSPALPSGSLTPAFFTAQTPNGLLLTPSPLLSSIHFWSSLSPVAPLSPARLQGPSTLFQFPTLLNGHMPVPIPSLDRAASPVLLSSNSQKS
# In short: as §1
# FEV = target: T7, FEV (Homo sapiens, UniProt Q99581 1-238); settings: protein: recombinant; tags: N-terminal GST; dsDNA, one strand shown
# T7 sequence: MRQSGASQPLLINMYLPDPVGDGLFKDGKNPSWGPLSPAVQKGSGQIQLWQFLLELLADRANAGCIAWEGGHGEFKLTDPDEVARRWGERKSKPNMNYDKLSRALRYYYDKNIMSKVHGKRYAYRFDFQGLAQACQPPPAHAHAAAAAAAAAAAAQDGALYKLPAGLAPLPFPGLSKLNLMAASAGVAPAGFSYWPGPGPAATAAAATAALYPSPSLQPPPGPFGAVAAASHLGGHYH
# In short: as §1
# ETV5 = ETV5 (Homo sapiens, UniProt P41161 1-510); settings: protein: recombinant; tags: N-terminal GST; dsDNA, one strand shown
# Chain of ETV5 (P41161 whole entry): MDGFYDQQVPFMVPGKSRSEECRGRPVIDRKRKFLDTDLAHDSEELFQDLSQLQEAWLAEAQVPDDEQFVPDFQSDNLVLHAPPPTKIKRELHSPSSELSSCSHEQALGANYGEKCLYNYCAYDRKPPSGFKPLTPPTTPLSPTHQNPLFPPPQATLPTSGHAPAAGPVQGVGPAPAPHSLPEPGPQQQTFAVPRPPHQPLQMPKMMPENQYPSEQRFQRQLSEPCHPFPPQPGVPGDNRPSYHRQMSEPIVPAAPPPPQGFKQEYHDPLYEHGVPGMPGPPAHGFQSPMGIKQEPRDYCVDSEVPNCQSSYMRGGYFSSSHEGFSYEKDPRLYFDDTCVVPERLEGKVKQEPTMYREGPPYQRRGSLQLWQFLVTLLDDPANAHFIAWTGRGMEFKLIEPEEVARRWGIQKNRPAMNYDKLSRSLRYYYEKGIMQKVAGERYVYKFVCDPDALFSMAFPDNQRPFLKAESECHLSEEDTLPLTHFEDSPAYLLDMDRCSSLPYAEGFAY
# In short: as §1
# HSF1 = HSF1 (Homo sapiens, UniProt Q00613 1-529); settings: protein: recombinant; tags: N-terminal GST; chain copies: 3; dsDNA, one strand shown
# Chain of HSF1 (Q00613 whole entry): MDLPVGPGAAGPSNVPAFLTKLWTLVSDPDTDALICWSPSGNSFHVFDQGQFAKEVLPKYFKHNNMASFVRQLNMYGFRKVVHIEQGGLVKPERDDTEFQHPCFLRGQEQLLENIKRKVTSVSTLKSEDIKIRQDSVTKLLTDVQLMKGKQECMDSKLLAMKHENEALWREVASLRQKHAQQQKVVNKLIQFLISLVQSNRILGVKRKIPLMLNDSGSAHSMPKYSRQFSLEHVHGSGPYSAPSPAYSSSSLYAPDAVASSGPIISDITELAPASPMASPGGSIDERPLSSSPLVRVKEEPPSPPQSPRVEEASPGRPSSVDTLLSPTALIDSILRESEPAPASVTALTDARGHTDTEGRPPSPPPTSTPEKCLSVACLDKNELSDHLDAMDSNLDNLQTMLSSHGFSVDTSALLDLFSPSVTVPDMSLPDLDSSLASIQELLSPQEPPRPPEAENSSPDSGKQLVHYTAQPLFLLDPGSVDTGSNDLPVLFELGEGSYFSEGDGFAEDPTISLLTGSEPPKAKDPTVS
# In short: as §1
# SPIC = target: T8, SPIC (Homo sapiens, UniProt Q8N5J4 1-248); settings: protein: recombinant; tags: N-terminal GST; dsDNA, one strand shown
# T8 sequence: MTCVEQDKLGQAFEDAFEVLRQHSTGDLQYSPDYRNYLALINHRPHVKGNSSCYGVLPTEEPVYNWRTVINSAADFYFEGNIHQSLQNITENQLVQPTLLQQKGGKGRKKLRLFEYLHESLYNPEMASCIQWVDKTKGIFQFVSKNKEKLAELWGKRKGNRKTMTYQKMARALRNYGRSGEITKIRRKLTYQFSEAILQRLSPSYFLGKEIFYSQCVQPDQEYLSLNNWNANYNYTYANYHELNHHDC
# In short: as §1
# ELF4 = ELF4 (Homo sapiens, UniProt Q99607 1-663); settings: protein: recombinant; tags: N-terminal GST; dsDNA, one strand shown
# Chain of ELF4 (Q99607 whole entry): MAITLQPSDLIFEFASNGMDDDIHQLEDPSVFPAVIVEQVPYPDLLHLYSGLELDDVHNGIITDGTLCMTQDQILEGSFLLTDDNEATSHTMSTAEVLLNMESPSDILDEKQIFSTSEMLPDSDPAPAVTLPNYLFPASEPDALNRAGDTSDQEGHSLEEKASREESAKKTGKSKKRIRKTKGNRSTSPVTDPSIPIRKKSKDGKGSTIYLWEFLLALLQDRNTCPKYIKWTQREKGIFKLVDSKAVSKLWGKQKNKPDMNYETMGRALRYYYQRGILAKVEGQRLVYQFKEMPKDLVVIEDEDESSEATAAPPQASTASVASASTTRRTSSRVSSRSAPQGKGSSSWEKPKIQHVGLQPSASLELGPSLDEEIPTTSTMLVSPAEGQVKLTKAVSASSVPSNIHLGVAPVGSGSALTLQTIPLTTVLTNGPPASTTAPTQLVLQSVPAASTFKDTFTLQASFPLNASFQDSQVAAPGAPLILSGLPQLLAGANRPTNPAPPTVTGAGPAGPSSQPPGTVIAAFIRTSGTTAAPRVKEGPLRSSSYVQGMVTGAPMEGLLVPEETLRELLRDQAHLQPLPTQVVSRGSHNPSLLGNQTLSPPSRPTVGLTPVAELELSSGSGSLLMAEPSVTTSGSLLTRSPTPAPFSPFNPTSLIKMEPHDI
# In short: as §1
# ELK4 = target: T9, ELK4 (Homo sapiens, UniProt P28324-2 1-405); settings: protein: recombinant; tags: N-terminal GST; dsDNA, one strand shown
# T9 sequence: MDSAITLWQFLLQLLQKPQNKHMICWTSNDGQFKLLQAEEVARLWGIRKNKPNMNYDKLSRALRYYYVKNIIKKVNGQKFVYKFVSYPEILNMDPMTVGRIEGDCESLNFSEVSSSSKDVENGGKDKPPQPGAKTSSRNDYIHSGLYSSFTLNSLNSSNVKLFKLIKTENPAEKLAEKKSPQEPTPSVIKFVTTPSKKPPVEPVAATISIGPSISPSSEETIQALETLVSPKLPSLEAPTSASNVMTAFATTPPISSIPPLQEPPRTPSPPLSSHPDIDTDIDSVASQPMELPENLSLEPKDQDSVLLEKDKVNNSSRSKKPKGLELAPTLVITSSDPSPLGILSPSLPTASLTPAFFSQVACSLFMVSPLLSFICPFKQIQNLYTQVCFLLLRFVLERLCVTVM
# In short: as §1
# ETV2 = target: T10, ETV2 (Homo sapiens, UniProt O00321 1-342); settings: protein: recombinant; tags: N-terminal GST; dsDNA, one strand shown
# T10 sequence: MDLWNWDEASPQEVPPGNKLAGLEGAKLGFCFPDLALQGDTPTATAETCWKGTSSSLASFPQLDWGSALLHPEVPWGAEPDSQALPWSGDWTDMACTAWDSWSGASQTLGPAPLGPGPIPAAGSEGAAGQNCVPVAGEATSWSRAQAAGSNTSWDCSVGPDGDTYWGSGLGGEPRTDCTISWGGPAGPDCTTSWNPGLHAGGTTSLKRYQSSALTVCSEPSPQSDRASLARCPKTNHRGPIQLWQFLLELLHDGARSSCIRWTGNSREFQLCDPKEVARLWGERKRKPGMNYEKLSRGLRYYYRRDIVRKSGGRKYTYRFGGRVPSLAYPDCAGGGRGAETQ
# In short: as §1
# ELF3 = target: T11, ELF3 (Homo sapiens, UniProt P78545 1-371); settings: protein: recombinant; tags: N-terminal GST; dsDNA, one strand shown
# T11 sequence: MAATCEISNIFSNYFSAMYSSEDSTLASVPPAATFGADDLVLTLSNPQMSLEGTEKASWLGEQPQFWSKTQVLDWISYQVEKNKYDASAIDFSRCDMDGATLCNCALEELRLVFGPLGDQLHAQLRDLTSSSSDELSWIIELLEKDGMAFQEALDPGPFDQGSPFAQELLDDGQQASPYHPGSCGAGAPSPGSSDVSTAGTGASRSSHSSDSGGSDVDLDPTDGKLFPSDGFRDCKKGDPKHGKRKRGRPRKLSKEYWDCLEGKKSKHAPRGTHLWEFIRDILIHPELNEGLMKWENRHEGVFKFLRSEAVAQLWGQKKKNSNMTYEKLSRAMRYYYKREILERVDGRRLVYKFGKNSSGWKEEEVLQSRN
# In short: as §1
# ETV1 = ETV1 (Homo sapiens, UniProt P50549 1-477); settings: protein: recombinant; tags: N-terminal GST; dsDNA, one strand shown
# Chain of ETV1 (P50549 whole entry): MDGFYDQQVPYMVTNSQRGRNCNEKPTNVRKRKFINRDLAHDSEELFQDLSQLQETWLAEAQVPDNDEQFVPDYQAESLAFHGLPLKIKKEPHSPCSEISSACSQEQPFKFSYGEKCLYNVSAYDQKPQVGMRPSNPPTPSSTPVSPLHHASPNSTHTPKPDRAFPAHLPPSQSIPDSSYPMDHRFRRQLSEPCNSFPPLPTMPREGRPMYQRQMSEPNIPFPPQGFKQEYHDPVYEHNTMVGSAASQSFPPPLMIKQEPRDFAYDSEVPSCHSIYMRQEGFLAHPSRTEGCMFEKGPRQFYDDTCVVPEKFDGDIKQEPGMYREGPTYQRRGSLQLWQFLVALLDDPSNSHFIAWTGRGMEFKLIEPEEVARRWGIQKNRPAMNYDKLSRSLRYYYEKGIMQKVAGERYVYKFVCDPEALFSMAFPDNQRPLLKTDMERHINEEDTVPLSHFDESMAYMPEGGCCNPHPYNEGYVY
# In short: as §1
sequence,measurement,setting,value
GACCTG,binding signal,FLI1,"1.19 fold enrichment (6-mer frequency, TF over GST control)"
same,binding signal,ELK1,"1.26 fold enrichment (6-mer frequency, TF over GST control)"
same,binding signal,GABPA,"1.19 fold enrichment (6-mer frequency, TF over GST control)"
same,binding signal,ERG,"1.26 fold enrichment (6-mer frequency, TF over GST control)"
same,binding signal,ELF1,"1.27 fold enrichment (6-mer frequency, TF over GST control)"
same,binding signal,EHF,"1.28 fold enrichment (6-mer frequency, TF over GST control)"
same,binding signal,SPI1,"1.26 fold enrichment (6-mer frequency, TF over GST control)"
same,binding signal,SPIB,"1.17 fold enrichment (6-mer frequency, TF over GST control)"
same,binding signal,ELK3,"1.35 fold enrichment (6-mer frequency, TF over GST control)"
same,binding signal,FEV,"1.32 fold enrichment (6-mer frequency, TF over GST control)"
same,binding signal,ETV5,"1.28 fold enrichment (6-mer frequency, TF over GST control)"
same,binding signal,HSF1,"1.01 fold enrichment (6-mer frequency, TF over GST control)"
same,binding signal,SPIC,"1.24 fold enrichment (6-mer frequency, TF over GST control)"
same,binding signal,ELF4,"1.28 fold enrichment (6-mer frequency, TF over GST control)"
same,binding signal,ELK4,"1.29 fold enrichment (6-mer frequency, TF over GST control)"
same,binding signal,ETV2,"1.45 fold enrichment (6-mer frequency, TF over GST control)"
same,binding signal,ELF3,"1.2 fold enrichment (6-mer frequency, TF over GST control)"
same,binding signal,ETV1,"1.21 fold enrichment (6-mer frequency, TF over GST control)"
